Data on 28 molecules can be found in PubChem BioAssay (NCATS).

Several values for one entry are separate records, joined by “and”; a condition that tells them apart may be missing. Equal entries are not always repeated. Inconclusive results are not listed. Unmarked numbers belong to inactive results. Activity calls are given as the source filed them. The call rests on the fitted dose curve; in most records, active means well fitted curve in the direction sought with a large enough effect; inconclusive means small, poorly fitted or top-dose-only effect, or another doubt; inactive means no such curve, though single readings can be large; an effect the other way counts as inactive or inconclusive.

The target in test [1] is Cytochrome P450 3A7 (Homo sapiens) (UniProt P24462). Nature of the test: Cytochrome P450 family 3 subfamily A member 7 (CYP3A7) small molecule antagonists: luciferase biochemical qHTS assay (AID 1963596). Further: nearly all actives have a fitted effect of over 40% in size. Particulars: P450-Glo CYP3A7 enzyme luminescence, 1 h; series mostly up to 57.4 µM. The procedure, abridged: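 P450-Glo luminescent assay: CYP3A7 enzyme converts a proluciferin substrate to luciferin, detected by luciferase reagent; light proportional to activity. Compounds in DMSO preincubated 10 min with enzyme-substrate mix at room temperature, then NADPH regeneration added for 1 h.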

A short description of test [2]: Viability qHTS for spleen associated tyrosine kinase inhibitor (SYKi) drug resistant MV4-11 cells (AID 1963824). Further: nearly all actives have a fitted effect of over 35% in size. Particulars: SYKi-resistant MV4-11 viability, CellTiter-Glo, 72 h; series mostly up to 45 µM. The procedure, abridged: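 CellTiter-Glo luminescence, read 10 min after reagent addition, reports viability after a 72 hr compound exposure. Cells are an MV4-11 line made resistant to SYK inhibition, seeded at 500 per well onto compound-containing plates.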

The nature of test [3]: Quantitative highthroughput screen to assess conditional lethalithy of NOMO1 cells grown in RPMI1640 with untreated serum (RPMI+s) (AID 1963876). Further: nearly all actives have a fitted effect of over 35% in size.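 On Viability: 100% = DMSO wells and 0% = empty wells without cells.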 To be noted: NOMO1 AML cells in RPMI+serum, CellTiter-Glo viability, 48 h; series mostly up to 45.8 µM. The procedure, abridged: (§1)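 Each medium arm—HPLM with 10% dialyzed FBS, or RPMI1640 with 5 mM glucose and 10% untreated or dialyzed FBS—was screened against an 11-point, 3-fold compound titration for 48 h at 37 °C, with CellTiter-Glo luminescence as endpoint.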

Test [4] is described as follows: Quantitative highthroughput screen to assess conditional lethalithy of NOMO1 cells grown in RPMI1640 with dialyzed fetal bovine serum (RPMI+ds) (AID 1963877). Further: nearly all actives have a fitted effect of over 30% in size.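 On Viability: 100% = DMSO control wells and 0% = empty wells.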 To be noted: NOMO1 in RPMI+dialyzed FBS viability, ATP luminescence, 48 h; series mostly up to 45.8 µM. The procedure, abridged:
as §1

Test [5] can be described thus: Quantitative highthroughput screen to assess conditional lethalithy of NOMO1 cells grown in Human Plasma-Like Medium with dialyzed fetal bovine serum (HPLM+ds) (AID 1963878). Further: nearly all actives have a fitted effect of over 35% in size.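 On Viability: 100% = DMSO wells and 0% = empty wells on each plate.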 To be noted: NOMO1 AML cells in HPLM+ds, CellTiter-Glo viability, 48 h; series mostly up to 45.8 µM. A digest of the protocol:
as §1

Test [6] in a line: Quantitative highthroughput screen to assess conditional lethalithy of P12 Ichikawa cells grown in Human Plasma-Like Medium with dialyzed fetal bovine serum (HPLM+ds) (AID 1963879). Further: nearly all actives have a fitted effect of over 35% in size. Particulars: ATP luminescence, 48 h; Potency: viability; series mostly up to 45.8 µM. The procedure, abridged:
as §1

Test [7] is described as follows: Quantitative highthroughput screen to assess conditional lethalithy of P12 Ichikawa cells grown in RPMI1640 with dialyzed fetal bovine serum (RPMI+ds) (AID 1963880). Further: nearly all actives have a fitted effect of over 35% in size.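 On Viability: 100% = DMSO wells and 0% = empty wells on each plate.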 To be noted: ATP luminescence, 48 h; Potency: P12-Ichikawa viability; series mostly up to 45.8 µM. The procedure, abridged: as §1
Test [8] can be described thus: Quantitative highthroughput screen to assess conditional lethalithy of P12 Ichikawa cells grown in RPMI1640 with untreated serum (RPMI+s) (AID 1963881). Further: nearly all actives have a fitted effect of over 35% in size.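 On Viability: 100% = DMSO wells and 0% = empty wells without cells.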 Particulars: ATP luminescence, 48 h; Potency: viability; series mostly up to 45.8 µM. A digest of the protocol:
as §1

Test [9] can be described thus: Quantitative highthroughput screen to assess conditional lethalithy of SEM cells grown in Human Plasma-Like Medium with dialyzed fetal bovine serum (HPLM+ds) (AID 1963882). Further: nearly all actives have a fitted effect of over 35% in size. Particulars: SEM B-ALL cells in HPLM+ds, CellTiter-Glo viability, 48 h; series mostly up to 45.8 µM. A digest of the protocol: as §1
The nature of test [10]: Quantitative highthroughput screen to assess conditional lethalithy of SEM cells grown in RPMI1640 with unreated serum (RPMI+s) (AID 1963883). Further: nearly all actives have a fitted effect of over 35% in size.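 On Viability: 100% = DMSO wells and 0% = empty wells without cells.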 Particulars: SEM B-ALL cells, CellTiter-Glo viability, 48 h; series mostly up to 45.8 µM. The procedure, abridged: as §1
The nature of test [11]: Quantitative highthroughput screen to assess conditional lethalithy of SEM cells grown in RPMI1640 with dialyzed fetal bovine serum (RPMI+ds) (AID 1963884). Further: nearly all actives have a fitted effect of over 35% in size.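 On Viability: 100% = DMSO control wells and 0% = empty wells without cells.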 To be noted: SEM B-ALL cells, RPMI+dialyzed FBS, CellTiter-Glo viability, 48 h; series mostly up to 45.8 µM. The procedure, abridged: as §1
Test [12] in a line: Cellular viability qHTS for adrenocortical cancer (ACC) cell line SW-13 (AID 1963989). Further: nearly all actives have a fitted effect of over 65% in size.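 On activity (max response): cells grown in serum-free medium with ITS supplement; on the % scale 0 is the no-effect control and ±100 the full control effect.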 To be noted: SW-13 ACC cells viability, CellTiter-Glo, 48 h; activity (max response): hits give low values. A digest of the protocol: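 48 h treatment, SW-13 in ITS/DMEM serum-free; doses up to 46 uM; readout CellTiter-Glo luminescence; curve fit four-parameter logistic.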
A short description of test [13]: Cellular viability qHTS for adrenocortical cancer (ACC) cell line NCI-H295R (AID 1963990). Further: nearly all actives have a fitted effect of over 60% in size. To be noted: CellTiter-Glo ATP luminescence, 48 h; series mostly up to 46.1 µM. A digest of the protocol: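 Compound titrations (up to 46 uM final) are applied to NCI-H295R cultures for 48 h at 37C. Viable cell number is estimated by CellTiter-Glo signal, normalised to DMSO and doxorubicin controls.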
Potency means the concentration at half of the fitted maximal effect.

Sequence of Cytochrome P450 3A7 (Homo sapiens) (P24462 whole entry, looked up): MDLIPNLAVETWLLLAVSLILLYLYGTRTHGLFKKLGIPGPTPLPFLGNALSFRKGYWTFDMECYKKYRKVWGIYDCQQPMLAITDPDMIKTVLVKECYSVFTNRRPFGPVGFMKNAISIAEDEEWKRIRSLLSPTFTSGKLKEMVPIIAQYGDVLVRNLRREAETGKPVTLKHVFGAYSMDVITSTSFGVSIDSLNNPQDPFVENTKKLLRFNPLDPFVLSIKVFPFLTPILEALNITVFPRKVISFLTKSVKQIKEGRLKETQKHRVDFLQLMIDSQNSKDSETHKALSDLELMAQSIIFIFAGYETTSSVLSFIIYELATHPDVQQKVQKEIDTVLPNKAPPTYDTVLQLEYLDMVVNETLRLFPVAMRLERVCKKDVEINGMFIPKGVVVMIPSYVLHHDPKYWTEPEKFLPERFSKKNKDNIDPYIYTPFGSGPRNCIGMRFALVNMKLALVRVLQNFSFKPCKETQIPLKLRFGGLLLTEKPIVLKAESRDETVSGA

Regarding `COc1ccc(-c2cnc(-c3cccc4c3-c3ccccc3C4=O)o2)cc1`, in test [1], the Potency result was “inactive”. In test [2], the Potency is 0.0709 µM (active).

In the case of `c1ccc(N2CCN(CCc3nn[nH]n3)CC2)cc1`, the Potency result in test [1] and in [2] was “inactive” each time.

As to `CCC[C@H](N[C@@H](C)C(=O)N1[C@H](C(=O)O)C[C@@H]2CCCC[C@@H]21)C(=O)O`, the Potency entry in [1] and in test [2] was “inactive” throughout.

For the molecule `C[C@H]1CO[C@@H]2Cn3cc(C(=O)NCc4ccc(F)cc4F)c(=O)c(O)c3C(=O)N12`, the Potency entry in [1] is “inactive”. In addition, the Potency in test [2] is 7.31 µM (active).

As to `CN1CCc2nc(C(=O)N[C@@H]3C[C@@H](C(=O)N(C)C)CC[C@@H]3NC(=O)C(=O)Nc3ccc(Cl)cn3)sc2C1`, the Potency entry in [1] and in test [2] was “inactive” throughout.

As for `Cc1onc(-c2ccccc2)c1C(=O)N1CCN(c2ccc([N+](=O)[O-])cc2Cl)CC1`, the Potency entry in test [1] was “inactive”. The Potency in test [2] was 13 µM (active).

Turning to `O=C(NCc1ccccc1)c1ccc2c(=O)n(-c3cccc(C(F)(F)F)c3)c(=S)[nH]c2c1`, the Potency result in test [1] and in test [2] was “inactive” each time.

On to `COc1cc(OC)c(NC(=O)c2ccc(Cc3cc4c(cc3C)C(C)(C)CCC4(C)C)o2)c(OC)c1`, for which the Potency result in test [1] was “inactive”. Moreover, the Potency in [2] was 11.6 µM (active).

For `COc1ccc(C(=O)NCc2cc(C(C)C)no2)cc1OC1CCN(C)CC1`, the Potency result in [1] and in test [2] was “inactive” in each case.

On to `CCN1CCC[C@@H]1CNC(=O)c1ccc2c(c1)NC(=O)c1cccc(C)c1S2`, for which the Potency in [1] was 20000 nM (active); in test [2], 20.6 µM (active).

`NC(=O)c1ccccc1O`: the Potency result in test [1] and in [2] was “inactive” in each case.

As to `O=C(O)c1cn(-c2ccc(F)cc2)c2cc(N3CCNCC3)c(F)cc2c1=O`, the Potency result in test [1], in test [2], in [3], in test [4], in [5] and in test [6] was “inactive” in each case. For the same molecule, the Potency entry in test [7], in [8], in [9], in test [10], in [11] and in [13] was “inactive” throughout. Further, the activity (max response) in test [12] was -4.38% and 8.16%.

Take `C[C@]12C=CC(=O)C=C1CC[C@@H]1[C@@H]2[C@@H](O)C[C@@]2(C)[C@H]1CC[C@]2(O)C(=O)COC(=O)CCC(=O)O`: the Potency result in test [1] and in test [2] was “inactive” throughout.

As for `C[C@@H]1CN(c2c(F)c(N)c3c(=O)c(C(=O)O)cn(C4CC4)c3c2F)C[C@H](C)N1`, the Potency entry in test [1], in test [2], in test [3], in test [4], in [6] and in test [13] was “inactive” throughout. Further, in test [12], the activity (max response) was -1.88%.

As to `O=C(O)c1cccnc1`, the Potency entry in [1], in test [2] and in [13] was “inactive” throughout. Also, the Potency in [3] is 8330 nM (active); in test [4], 5260 nM (active); in [5], 3720 nM (active); in [7], 10500 nM (active); in test [9], 1180 nM (active); in test [11] it was 2960 nM (active). Moreover, the activity (max response) in test [12] was -4.23% and 5.29%.

Take `COc1ccccc1OC(=O)Oc1ccccc1OC`: the Potency result in test [1] was “inactive”. Besides, the Potency in [2] is 5.96 µM (active). For the same molecule, the activity (max response) in test [12] is 1.52%.

Take `CN(Cc1cnc2nc(N)nc(N)c2n1)c1ccc(C(=O)N[C@@H](CCC(=O)O)C(=O)O)cc1`: the Potency entry in test [1] is “inactive”. Besides, the Potency in test [2] is 10.6 nM (active) and 46.8 nM (active); in test [6], 66.2 nM (active); in test [7] it was 105 nM (active); in test [9], 132 nM (active); in test [10], 1050 nM (active); in test [11] it was 83.3 nM (active). The Potency in [12] is 18.4 nM (active) and 251 nM (active); in test [13], 13 nM (active) and 316 nM (active).

As for `CCCNC(=O)Nc1ccc(Oc2ncnc3cc(OC)c(OC)cc23)cc1Cl`, the Potency result in test [1], in test [3], in [4], in test [6], in test [7] and in test [13] was “inactive” each time. For the same molecule, the Potency in test [2] was 0.517 µM (active). Besides, in test [12], the activity (max response) is -6.45%.

In the case of `CCCCc1ccc2nc(NC(=O)OC)[nH]c2c1`, the Potency entry in test [1] is “inactive”. The Potency was 0.118 µM (active) in test [2]; 93.5 nM (active) in test [6]; 83.3 nM (active) in test [8]; 59 nM (active) in [10]; 41.8 nM (active) in [11]; 51.7 nM (active) and 282 nM (active) in [12]. Further, the Potency in test [13] was 103 nM (active) and 224 nM (active).

Consider `CCN(CC)C(=O)c1ccc(O)c(OC)c1`, for which the Potency result in [1] and in test [2] was “inactive” each time. Also, the activity (max response) in [12] is 3.37%.

Turning to `CCC(=O)Nc1cccc(Oc2nc(Nc3ccc(N4CCN(C)CC4)cc3OC)ncc2Cl)c1`, the Potency result in [1] is “inactive”. Besides, the Potency in [2] is 2.91 µM (active) and 2.35 µM (active). Further, the activity (max response) in [12] is -16.6%.

`O=C(O)CNC(=O)c1ccccc1`: the Potency entry in test [1] and in [2] was “inactive” each time. The activity (max response) in [12] is 6.31%.

Turning to `O=c1c(O)c(-c2ccc(O)cc2O)oc2cc(O)cc(O)c12`, the Potency entry in test [1], in test [2], in [3], in test [4] and in [13] was “inactive” each time. In addition, in test [12], the activity (max response) is 14.7%.

On to `O=S(=O)(O)c1ccc(O)cc1`, for which the Potency result in [1] and in test [2] was “inactive” each time. The activity (max response) in [12] was 11.9%.

As for `Cn1cc(-c2ccc(F)c(C(F)(F)F)c2)nc1C1CCN(c2ncnc3[nH]ncc23)CC1`, the Potency entry in [1], in test [2], in test [3], in test [4], in test [5] and in [6] was “inactive” each time. The Potency entry in [7], in test [8], in test [9], in test [10] and in test [13] was “inactive” in each case.

Consider `CCCCCCCC(=O)OCC(COC(=O)CCCCCCC)OC(=O)CCCCCCC`, for which the Potency result in [1] and in [2] was “inactive” in each case. Moreover, the activity (max response) in test [12] is 8.32%.

Consider `Nc1nc2c(ncn2COCCO)c(=O)[nH]1`, for which the Potency entry in test [1], in test [2], in test [3], in test [6], in test [7] and in [8] was “inactive” in each case. Further, the Potency result in test [13] was “inactive”. The activity (max response) in [12] was 1.46% and 4.77%.

For the molecule `CNC(=O)c1ccc(-c2cnc3ncc(Cc4ccc5ncccc5c4)n3n2)cc1F`, the Potency result in test [1], in test [3], in test [4], in test [5], in test [6] and in test [7] was “inactive” in each case. Further, the Potency entry in test [8], in test [9], in [10], in test [11] and in test [13] was “inactive” throughout. The Potency in [2] is 2.06 µM (active). Moreover, the activity (max response) in test [12] is 0.555%.
